# Measured values: PubChem BioAssay (EPA / NIEHS)
# Records with an inconclusive call do not appear. Calls of active or inactive are those of the source. Rule for the calls: active = hit-call score of the fitted dose curve at least 0.9, where 1 is the maximum; inconclusive = response in the unintended direction; inactive = score below 0.9.
# Assays:
# [1] = molecular target: human Vasopressin 1A Receptor (V1A), AVPR1A (gene 552) (UniProt P37288); assay: NVS_GPCR_hV1A: NovaScreen (NVS) G Protein-Coupled Receptor Assay for human Vasopressin 1A Receptor (V1A) (AID 2283284)
# Method in brief: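 Single-concentration duplicate screen at 25 uM, with concentration-response follow-up (top 50 uM) for actives. The assay measured displacement of a radioligand from human platelet-derived receptor after 1.5 h, detected by filtration and scintillation counting.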
# [2] = molecular target: human Muscarinic, M4 Receptor, CHRM4 (gene 1132) (UniProt P08173); assay: NVS_GPCR_hM4: NovaScreen (NVS) G Protein-Coupled Receptor Assay for human Muscarinic, M4 Receptor (AID 2283274)
# Method in brief: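 Filter-based scintillation counting of radioligand bound to CHO-expressed human M4 preparations after 1 h; loss of signal fitted versus DMSO. Initial duplicate testing at 25 uM, concentration-response follow-up for actives.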
# [3] = molecular target: human Neurokinin, NK2 Receptor, TACR2 (gene 6865) (UniProt P21452); assay: NVS_GPCR_hNK2: NovaScreen (NVS) G Protein-Coupled Receptor Assay for human Neurokinin, NK2 Receptor (AID 2283278);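 note: actives reduce bound radioligand signal relative to DMSO baseline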
# Method in brief: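 Radioligand binding on membranes from CHO cells expressing receptor, filter-based scintillation read 4 h after dosing. Initial duplicate screen at 25 uM, actives in concentration series; loss of signal versus DMSO.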
# [4] = molecular target: human Neuropeptide Receptor Y1 (NPY1), NPY1R (gene 4886) (UniProt P25929); assay: NVS_GPCR_hNPY1: NovaScreen (NVS) G Protein-Coupled Receptor Assay for human Neuropeptide Receptor Y1 (NPY1) (AID 2283276)
# Method in brief: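 Displacement of specific radioligand from NPY1 receptor of SK-N-MC origin, read by filtration and scintillation after 1 h. Compounds first tested at 25 uM in duplicate, then actives in concentration series; signal loss relative to DMSO.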
# [5] = molecular target: rat Serotonin, 5-Hydroxytryptamine Receptor 1 (5HT1), Non-Selective Binding, Htr1a (gene 24473) (UniProt P19327); assay: NVS_GPCR_r5HT1_NonSelective: NovaScreen (NVS) G Protein-Coupled Receptor Assay for rat Serotonin, 5-Hydroxytryptamine Receptor 1 (5HT1), Non-Selective Binding (AID 2283286)
# Method in brief: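 Binding of a radioligand to rat cortex membranes is read by filtration and scintillation counting after 1 h. Compounds were screened at 25 uM in duplicate. Actives were then titrated to a top of 50 uM. DMSO is the baseline.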
# [6] = molecular target: Neuropeptide Y receptor type 2 (Homo sapiens) (UniProt P49146); assay: NVS_GPCR_hNPY2: NovaScreen (NVS) G Protein-Coupled Receptor Assay for human Neuropeptide Receptor Y2 (NPY2) (AID 2283277)
# Method in brief: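 Chemicals were first tested in duplicate at 25 uM, then actives in singleton concentration series to 50 uM. Tracer binding to SK-N-MC-derived protein measured cell-free after 1 h via filter scintillation; signal loss relative to DMSO.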
# [7] = molecular target: Muscarinic acetylcholine receptor M2 (Homo sapiens) (UniProt P08172); assay: NVS_GPCR_hM2: NovaScreen (NVS) G Protein-Coupled Receptor Assay for human Muscarinic, M2 Receptor (AID 2283273)
# Method in brief: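 Filter-based radiodetection read bound radioligand 1 h after dosing CHO-derived membrane protein. Single-concentration duplicates (25 uM) first, then concentration-response for actives; signal loss versus DMSO scored.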
# [8] = molecular target: mouse Cholecystokinin, CCK1 Receptor (CCKA), Cckar (gene 12425) (UniProt O08786); assay: NVS_GPCR_mCCKAPeripheral: NovaScreen (NVS) G Protein-Coupled Receptor Assay for mouse Cholecystokinin, CCK1 Receptor (CCKA) (AID 2283285)
# Method in brief: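 Chemicals were first screened in duplicate at 25 uM, with those meeting threshold (e.g., 30% inhibition) retested in singleton concentration series to 50 uM maximum. Binding of radioligand to mouse pancreatic membranes was read after 2 h by filtration and scintillation counting.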
# [9] = molecular target: human Neurotensin Receptor (NTS), NTSR1 (gene 4923) (UniProt P30989); assay: NVS_GPCR_hNTS: NovaScreen (NVS) G Protein-Coupled Receptor Assay for human Neurotensin Receptor (NTS) (AID 2283279)
# Method in brief: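 Compounds competed with a radiolabelled ligand for binding to CHO-derived human neurotensin receptor; bound signal counted after filtration, 1 h. Screened first at a single concentration of 25 uM in duplicate, then concentration series to 50 uM maximum for actives.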
# [10] = molecular target: human Thromboxane A2 Receptor (TXA2), TBXA2R (gene 6915) (UniProt P21731); assay: NVS_GPCR_hTXA2: NovaScreen (NVS) G Protein-Coupled Receptor Assay for human Thromboxane A2 Receptor (TXA2) (AID 2283282);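 note: actives reduce bound radioligand signal relative to DMSO baseline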
# Method in brief: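 Biochem binding, human platelets, cell-free; competitive radioligand displacement; 1 h; filter radiodetection. 25 uM duplicate primary, conc. series secondary; DMSO neg. ctrl.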
# mouse Cholecystokinin, CCK1 Receptor (CCKA), Cckar (gene 12425), sequence (O08786 whole entry, looked up): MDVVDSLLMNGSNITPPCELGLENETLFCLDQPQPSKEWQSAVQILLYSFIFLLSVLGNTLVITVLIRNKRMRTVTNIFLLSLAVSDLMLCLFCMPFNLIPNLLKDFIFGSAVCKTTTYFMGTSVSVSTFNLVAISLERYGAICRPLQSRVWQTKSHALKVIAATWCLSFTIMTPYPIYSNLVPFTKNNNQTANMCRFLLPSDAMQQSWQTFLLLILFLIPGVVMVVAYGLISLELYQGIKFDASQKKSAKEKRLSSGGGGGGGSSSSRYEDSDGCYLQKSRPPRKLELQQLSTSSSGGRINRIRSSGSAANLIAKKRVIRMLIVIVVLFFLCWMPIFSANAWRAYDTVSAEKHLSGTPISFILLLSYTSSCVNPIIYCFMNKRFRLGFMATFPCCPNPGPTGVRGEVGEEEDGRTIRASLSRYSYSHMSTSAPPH
# human Neurotensin Receptor (NTS), NTSR1 (gene 4923), sequence (P30989 whole entry, looked up): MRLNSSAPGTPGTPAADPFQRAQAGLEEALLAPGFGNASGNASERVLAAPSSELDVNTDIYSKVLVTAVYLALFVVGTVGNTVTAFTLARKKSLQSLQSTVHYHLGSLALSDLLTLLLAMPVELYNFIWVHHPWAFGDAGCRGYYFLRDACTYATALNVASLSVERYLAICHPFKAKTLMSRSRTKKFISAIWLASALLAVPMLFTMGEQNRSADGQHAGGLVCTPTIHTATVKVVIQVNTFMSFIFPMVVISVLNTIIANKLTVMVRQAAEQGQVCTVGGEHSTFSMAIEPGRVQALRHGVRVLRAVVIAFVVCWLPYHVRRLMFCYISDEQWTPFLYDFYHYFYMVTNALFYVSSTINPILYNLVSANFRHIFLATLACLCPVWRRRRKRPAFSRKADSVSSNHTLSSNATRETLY
# rat Serotonin, 5-Hydroxytryptamine Receptor 1 (5HT1), Non-Selective Binding, Htr1a (gene 24473), sequence (P19327 whole entry, looked up): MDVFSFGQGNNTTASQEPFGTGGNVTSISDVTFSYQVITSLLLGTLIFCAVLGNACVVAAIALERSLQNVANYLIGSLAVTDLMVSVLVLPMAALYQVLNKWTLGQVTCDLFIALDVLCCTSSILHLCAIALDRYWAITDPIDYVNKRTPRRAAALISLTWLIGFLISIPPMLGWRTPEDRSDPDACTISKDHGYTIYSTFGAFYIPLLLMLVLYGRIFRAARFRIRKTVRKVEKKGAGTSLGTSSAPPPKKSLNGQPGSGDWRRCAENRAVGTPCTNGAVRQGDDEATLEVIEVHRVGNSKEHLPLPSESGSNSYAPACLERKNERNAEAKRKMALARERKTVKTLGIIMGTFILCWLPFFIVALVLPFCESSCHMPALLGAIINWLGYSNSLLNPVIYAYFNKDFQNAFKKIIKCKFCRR
# human Muscarinic, M4 Receptor, CHRM4 (gene 1132), sequence (P08173 whole entry, looked up): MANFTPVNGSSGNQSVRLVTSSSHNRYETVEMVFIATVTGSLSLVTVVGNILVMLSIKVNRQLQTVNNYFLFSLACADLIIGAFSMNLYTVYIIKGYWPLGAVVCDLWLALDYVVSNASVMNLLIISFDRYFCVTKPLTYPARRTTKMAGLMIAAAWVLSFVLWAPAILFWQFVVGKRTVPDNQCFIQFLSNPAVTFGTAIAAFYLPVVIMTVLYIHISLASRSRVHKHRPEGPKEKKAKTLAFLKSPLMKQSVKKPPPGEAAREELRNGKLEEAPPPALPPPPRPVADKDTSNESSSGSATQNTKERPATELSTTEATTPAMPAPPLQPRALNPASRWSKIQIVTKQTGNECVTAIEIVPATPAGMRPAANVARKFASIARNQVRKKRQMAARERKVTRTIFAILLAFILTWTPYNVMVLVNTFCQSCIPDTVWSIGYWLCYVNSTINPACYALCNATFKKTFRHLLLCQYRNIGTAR
# human Neurokinin, NK2 Receptor, TACR2 (gene 6865), sequence (P21452 whole entry, looked up): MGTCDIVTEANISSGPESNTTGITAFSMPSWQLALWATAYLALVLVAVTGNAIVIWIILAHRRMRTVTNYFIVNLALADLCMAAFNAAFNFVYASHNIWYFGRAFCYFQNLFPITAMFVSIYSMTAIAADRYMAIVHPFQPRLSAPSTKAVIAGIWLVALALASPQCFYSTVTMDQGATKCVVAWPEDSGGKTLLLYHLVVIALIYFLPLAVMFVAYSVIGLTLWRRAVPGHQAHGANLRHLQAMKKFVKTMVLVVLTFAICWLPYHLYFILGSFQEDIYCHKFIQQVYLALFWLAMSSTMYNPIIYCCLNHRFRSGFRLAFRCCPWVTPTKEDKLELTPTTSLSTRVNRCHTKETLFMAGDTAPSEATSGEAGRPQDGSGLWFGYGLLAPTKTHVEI
# Muscarinic acetylcholine receptor M2 (Homo sapiens), sequence (P08172 whole entry, looked up): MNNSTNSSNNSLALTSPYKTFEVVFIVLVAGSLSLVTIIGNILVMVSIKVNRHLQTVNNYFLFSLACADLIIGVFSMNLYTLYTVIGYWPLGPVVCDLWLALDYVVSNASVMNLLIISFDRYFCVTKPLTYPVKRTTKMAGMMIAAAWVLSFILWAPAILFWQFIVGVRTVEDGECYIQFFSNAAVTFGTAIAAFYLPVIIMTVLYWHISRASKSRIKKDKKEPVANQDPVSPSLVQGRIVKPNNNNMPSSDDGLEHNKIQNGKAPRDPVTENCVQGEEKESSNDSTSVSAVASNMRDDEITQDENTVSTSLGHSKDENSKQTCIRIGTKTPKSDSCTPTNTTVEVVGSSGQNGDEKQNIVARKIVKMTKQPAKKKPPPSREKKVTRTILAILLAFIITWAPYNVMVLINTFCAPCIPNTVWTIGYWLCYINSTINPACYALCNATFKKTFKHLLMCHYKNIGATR
# human Neuropeptide Receptor Y1 (NPY1), NPY1R (gene 4886), sequence (P25929 whole entry, looked up): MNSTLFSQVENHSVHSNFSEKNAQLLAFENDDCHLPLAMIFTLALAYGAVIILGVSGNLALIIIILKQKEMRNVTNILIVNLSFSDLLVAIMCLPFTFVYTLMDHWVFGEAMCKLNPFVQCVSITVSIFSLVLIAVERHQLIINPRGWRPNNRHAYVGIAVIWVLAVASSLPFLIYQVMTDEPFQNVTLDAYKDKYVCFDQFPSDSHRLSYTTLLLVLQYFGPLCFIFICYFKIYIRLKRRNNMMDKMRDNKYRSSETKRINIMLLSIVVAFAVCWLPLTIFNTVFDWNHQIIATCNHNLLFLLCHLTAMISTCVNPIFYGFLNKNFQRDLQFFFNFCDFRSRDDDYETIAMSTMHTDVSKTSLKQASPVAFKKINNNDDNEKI
# Neuropeptide Y receptor type 2 (Homo sapiens), sequence (P49146 whole entry, looked up): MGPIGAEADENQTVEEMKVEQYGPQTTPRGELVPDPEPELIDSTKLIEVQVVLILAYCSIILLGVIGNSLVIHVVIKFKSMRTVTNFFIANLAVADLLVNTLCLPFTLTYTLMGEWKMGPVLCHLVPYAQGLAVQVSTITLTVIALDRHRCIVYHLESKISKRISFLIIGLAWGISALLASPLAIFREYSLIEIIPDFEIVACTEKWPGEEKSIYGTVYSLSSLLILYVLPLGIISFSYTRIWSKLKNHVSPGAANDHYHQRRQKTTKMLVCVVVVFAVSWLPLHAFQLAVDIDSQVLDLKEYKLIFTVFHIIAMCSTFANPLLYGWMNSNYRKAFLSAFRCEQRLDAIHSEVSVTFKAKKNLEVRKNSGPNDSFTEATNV
# human Thromboxane A2 Receptor (TXA2), TBXA2R (gene 6915), sequence (P21731 whole entry, looked up): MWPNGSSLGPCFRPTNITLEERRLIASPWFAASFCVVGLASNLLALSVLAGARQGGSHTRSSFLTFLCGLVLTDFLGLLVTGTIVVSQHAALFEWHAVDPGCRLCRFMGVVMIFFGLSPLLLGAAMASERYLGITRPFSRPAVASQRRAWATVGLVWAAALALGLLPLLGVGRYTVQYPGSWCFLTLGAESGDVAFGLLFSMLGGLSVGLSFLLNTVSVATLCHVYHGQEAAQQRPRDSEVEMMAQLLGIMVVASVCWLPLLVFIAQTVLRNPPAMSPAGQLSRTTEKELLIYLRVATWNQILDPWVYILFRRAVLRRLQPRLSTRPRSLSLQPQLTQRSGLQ
# human Vasopressin 1A Receptor (V1A), AVPR1A (gene 552), sequence (P37288 whole entry, looked up): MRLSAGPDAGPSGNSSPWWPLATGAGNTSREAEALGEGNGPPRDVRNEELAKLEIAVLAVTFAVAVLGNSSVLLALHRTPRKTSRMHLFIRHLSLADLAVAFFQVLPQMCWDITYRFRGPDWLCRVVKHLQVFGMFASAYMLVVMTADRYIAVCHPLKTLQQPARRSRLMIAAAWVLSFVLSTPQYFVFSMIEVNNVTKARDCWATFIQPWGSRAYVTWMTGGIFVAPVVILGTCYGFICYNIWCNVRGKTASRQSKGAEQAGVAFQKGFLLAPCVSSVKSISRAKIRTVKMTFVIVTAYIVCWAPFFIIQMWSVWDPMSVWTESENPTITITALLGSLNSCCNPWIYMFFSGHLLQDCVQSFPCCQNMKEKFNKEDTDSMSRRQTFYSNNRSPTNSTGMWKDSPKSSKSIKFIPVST
smiles,measurement,setting,value
CN/C(=N\[N+](=O)[O-])NCc1cnc(Cl)s1,outcome,[1],inactive
N#Cc1c(Cl)cccc1Cl,outcome,[2],inactive
CCOc1nc(F)cc2nc(S(=O)(=O)Nc3c(Cl)cccc3Cl)nn12,outcome,[3],inactive
O=C1C2CC=CCC2C(=O)N1SC(Cl)(Cl)Cl (centres undefined),AC50,[4],9.25 µM (active)
same,AC50,[3],4.9 µM (active)
Cc1ccc(N=CN(C)C=Nc2ccc(C)cc2C)c(C)c1,outcome,[2],inactive
same,AC50,[5],0.463 µM (active)
N#CN=C1SCCN1Cc1ccc(Cl)nc1,outcome,[6],inactive
CC1(C)CCC(=Cc2ccc(Cl)cc2)C1(O)Cn1cncn1 (centres undefined),outcome,[5],inactive
CCCCC(O)(Cn1cncn1)c1ccc(Cl)cc1Cl (centres undefined),outcome,[7],inactive
same,outcome,[4],inactive
same,outcome,[8],inactive
CCNC(=O)NC(=O)C(C#N)=NOC,outcome,[2],inactive
CC(C)(C)C(=O)C(Oc1ccc(Cl)cc1)n1cncn1 (centres undefined),AC50,[7],4.96 µM (active)
same,outcome,[2],inactive
Cc1cc(C)nc(Nc2ccccc2)n1,AC50,[7],4.96 µM (active)
same,AC50,[2],14.9 µM (active)
CC1(C)C(C=C(Cl)Cl)C1C(=O)OC(C#N)c1cccc(Oc2ccccc2)c1 (centres undefined),outcome,[3],inactive
same,AC50,[8],17.1 µM (active)
O=C(Nc1ccccc1-c1ccc(Cl)cc1)c1cccnc1Cl,outcome,[9],inactive
CCOC(=O)C(C)OC(=O)c1cc(Oc2ccc(C(F)(F)F)cc2Cl)ccc1[N+](=O)[O-] (centres undefined),outcome,[8],inactive
COP(=O)(OC)O/C(C)=C/C(=O)N(C)C,outcome,[9],inactive
CCNP(=S)(OC)O/C(C)=C/C(=O)OC(C)C (centres undefined),outcome,[7],inactive
same,outcome,[6],inactive
CCOP(=O)(OCC)Oc1nc(Cl)c(Cl)cc1Cl,outcome,[7],inactive
Cc1c(COC(=O)[C@@H]2[C@H](/C=C(\Cl)C(F)(F)F)C2(C)C)cccc1-c1ccccc1,outcome,[3],inactive
COc1cc(Cl)c(OC)cc1Cl,outcome,[5],inactive
CCSC(=O)N1CCCCCC1,AC50,[7],6.85 µM (active)
same,AC50,[2],4.96 µM (active)
CCN(CC)C(=O)C(C)Oc1cccc2ccccc12 (centres undefined),outcome,[10],inactive
Cn1c(-c2ccccc2)cc(-c2ccccc2)[n+]1C,AC50,[7],3.97 µM (active)
same,AC50,[2],7.59 µM (active)
same,outcome,[9],inactive
CCCCC(C#N)(Cn1cncn1)c1ccc(Cl)cc1 (centres undefined),AC50,[7],14.6 µM (active)
same,AC50,[2],7.69 µM (active)
CC1(C)C(C(=O)OC(C#N)c2cccc(Oc3ccccc3)c2)C1(C)C (centres undefined),outcome,[3],inactive
same,outcome,[8],inactive
CCCN(CC)CC1COC2(CCC(C(C)(C)C)CC2)O1 (centres undefined),AC50,[7],4.96 µM (active)
same,AC50,[2],3.3 µM (active)
